# ugtP null kill: kills S. aureus RN4220 lacking UgtP; growth inhibition, % (concentration not given with the values); AID 1259309; 330,000 compounds, 0.54% hits; S. aureus RN4220 ugtP deletion, OD600 growth, 16 h; in the data active means growth inhibition above about 68%;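 further: plate controls were untreated wells for no effect and antibiotic for full effect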
# BJeLR lethal: kills HRASV12-expressing BJeLR cells; inhibition, % (concentration not given with the values); BJeLR (HRASV12) viability, CellTiter-Glo ATP luminescence, 48 h; 300,000 compounds, 0.17% hits; in the data active means inhibition above about 50%
# SARS 3CLpro inh: SARS-CoV 3CLpro protease inhibition; inhibition, % at 6 µM; P0C6X7; 290,000 compounds, 0.14% hits; recombinant SARS-CoV 3CLpro, quenched FRET peptide cleavage; in the data active means inhibition above about 12%
# RN4220 kill: S. aureus RN4220 growth inhibition. OD600, 16 h. inhibition, % (no concentration beside the values). 330,000 compounds, 0.33% hits. AID 1259311; in the data active means inhibition above about 85%;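 further: plate controls were untreated cells for no effect and reference antibiotic for full effect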
# PfHsp40 rescue: rescue of PfHsp40-mediated yeast toxicity; growth rescue, % at 12.5 µM; S. cerevisiae expressing PfHsp40, growth rescue, ATP luminescence; 340,000 compounds, 0.68% hits; in the data active means growth rescue above about 28%, passing the limit was not always enough;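 further: yeast W303a lacking pdr1 and pdr3 grown in galactose medium; growth measured after three days at 30 °C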
# Starred values were filed as active, the others as inactive; x = not tested or not shown; ! = a repeat was not active. The list is not random: actives were taken first. Their share in the collection is about 1.3%.
SMILES,ugtP null kill,BJeLR lethal,SARS 3CLpro inh,RN4220 kill,PfHsp40 rescue
Cc1ccc(C(C)NC(=S)NC2CCCCC2)cc1C (stereo unspecified),x,1,1,x,-1
COc1ccc2nc(C)cc(N/N=C/c3ccc(F)cc3)c2c1,x,93*,-23,x,-1
O=C(CSc1ccc(-c2ccccc2)nn1)NC1CCCCC1,4,8,-1,0,0
Nc1nc(CCl)nc(Nc2ccccc2)n1,12,-4,0,13,1
Cc1ccc(S(=O)(=O)N2CCN(C(=O)CN3C(=O)NC4(CCCCC4)C3=O)CC2)c(C)c1,9,1,x,0,0
CN(C)[C@@H]1CCC[C@H]1OC(=O)C(c1ccccc1)c1ccccc1,7,-12,10,-1,-1
FC(F)(F)c1cccc(NC(=S)NC(c2ccccc2)c2ccccc2)c1,-30,12,2,-6,0
C[C@H]1c2cccc(O)c2C(O)=C2C(=O)C3(O)C(O)=C(C(N)=O)C(=O)[C@@H](N(C)C)[C@@H]3[C@@H](O)[C@@H]21 (stereo partly specified),x,x,x,x,0
O=c1nc2scc(-c3ccccc3)n2c2ccccc12,91*,-8,3,-6,-1
O=C1OCC2=C1C(c1ccc3c(c1)OCO3)c1cc3c(cc1O2)OCO3 (stereo unspecified),x,x,x,x,-2
Cc1ccc(NC(=O)CCC(=O)NNC(=O)COc2cccc3ccccc23)c(C)c1,-6,-3,0,3,0
COc1ccc(Cn2ccc(=O)c(Cc3c(Cl)cccc3Cl)c2C)cc1,98*,-4,1,98*,2
CC(C)(C)C1(O)CC(C(F)(F)F)=NN1C(=O)CCCc1ccccc1 (stereo unspecified),-8,-4,6,7,0
O=c1c2ccccc2nc(/C=C/c2ccc(O)c(O)c2)n1-c1ccccc1,-20,11,-5,11,0
CCC(C)n1ncn(-c2ccc(N3CCN(c4ccc(OCC5COC(Cn6cncn6)(c6ccc(Cl)cc6Cl)O5)cc4)CC3)cc2)c1=O (stereo unspecified),-11,6,-1,2,181*!
O=C(CSc1cccc[n+]1[O-])Nc1ccccc1Oc1ccccc1,0,-7,-2,13,90*
Cc1cc(=O)oc2cc(OC(C)C(=O)NCCCn3ccnc3)ccc12 (stereo unspecified),5,-1,-2,2,95*
O=C(O)C=Cc1cccc(OCc2ccccc2)c1,2,x,x,10,x
COc1ccc(C(NC(N)=O)c2ccccc2)cc1 (stereo unspecified),9,-4,6,2,73*
O=C(NCc1ccccc1)c1c(Cl)nc(Cl)c(Cl)c1Cl,9,70*,3,14,-1
O=C(Oc1ccc(N(C(=O)c2ccncc2)S(=O)(=O)c2ccc(F)cc2)cc1)c1ccncc1,-3,1,6,3,5
Cc1cc(C)c(S(=O)(=O)Oc2ccccc2[N+](=O)[O-])c(C)c1,2,x,x,7,-1
CCSc1nc(C2CC2)cc(-c2ccco2)c1C#N,14,5,4,2,0
COc1ccc2nc(NC(=S)N(C)C)sc2c1,2,30,6,3,99*
COc1ccc2[nH]c3c(c2c1)CCN1C(=O)N([C@@H](C)C(=O)NCCc2ccc(F)cc2)C(=O)[C@]31C,-1,-4,1,-2,58*
SMILES,ugtP null kill,BJeLR lethal,SARS 3CLpro inh,RN4220 kill,PfHsp40 rescue
Cc1ccc(-c2cc(-c3ccccc3)cc(-c3ccccc3)[n+]2-c2ccccc2)cc1,98*,75*,x,94*,1
O=C(NCc1cccnc1)c1ccc(NC(=O)c2cccc([N+](=O)[O-])c2)cc1,4,79*,-5,2,-2
Nc1c(Cl)ncnc1NN=Cc1ccccn1,-5,x,x,-3,x
O=C1c2cccc(Cl)c2C(=O)c2c1cccc2N1CCCC1,7,4,5,2,381*
O=C(COc1ccc([N+](=O)[O-])cc1)NCc1cccnc1,4,-2,4,4,2
Cc1ccc(C(=O)OCc2nnc(-c3ccc(Br)cc3)o2)cc1,8,2,3,6,27*
CCC(c1ccc(O)cc1)C(CC)c1ccc(O)cc1 (stereo unspecified),-12,x,x,-23,85*
O=C(NCc1ccco1)c1csc2c1CCCC2,2,-7,0,7,14
Cc1ccc(SCc2noc(C(=O)NC(C)C)c2C(=O)O)cc1C,5,6,4,9,-1
CC(=O)N1CCN(c2ccc(NC(=O)c3ccco3)cc2)CC1,1,-18,3,3,0
Cc1cc(NC(=O)c2c(F)cccc2F)n(-c2nc3ccccc3[nH]2)n1,-18,-4,-1,2,-3
CCCCCCCCCCOC(=O)Cn1c(COc2ccc(OC)cc2)[n+](C)c2ccccc21,x,7,2,x,383*!
O=C1Nc2ccccc2C12OC1CCCCC1O2 (stereo unspecified),-1,7,-6,6,-1
CCCCCCCn1c2c(c(=N)c3c1CCC3)CCCC2,99*,10,-4,11,-1
CC(C)CC(NC(=O)OCc1ccccc1)C(=O)NC(Cc1ccccc1)C(=O)CCl (stereo unspecified),x,x,x,x,0
CCCCCCCCCCSc1n[nH]c(N)n1,84*,-4,2,16,303*
COC(=O)NNC(=S)Nc1ccc(Br)cc1,6,-3,2,5,-1
CCOC(=O)N1CCN(S(=O)(=O)c2ccc(C(=O)NNc3nc4ccc(Cl)cc4s3)cc2)CC1,-8,18,0,-6,274*
CCOc1ccc(NS(=O)(=O)c2ccc(NC(=S)NC(=O)CC(C)C)cc2)cc1,87*,4,-1,0,10
NC(=O)c1ccccc1OCC(=O)N1CCc2ccccc2C1,7,-1,1,-2,-1
CCCCC(=O)NC(c1cccc([N+](=O)[O-])c1)c1ccc2cccnc2c1O (stereo unspecified),1,x,x,16,105*
C[C@@H]1CN([C@H](C)CO)C(=O)c2cc(NC(=O)Nc3ccc(F)cc3)ccc2O[C@H]1CN(C)C(=O)Nc1ccc(C(F)(F)F)cc1,2,x,x,-6,47*
Cc1cccc(Nc2nc(N)nc(CCl)n2)c1,-1,94*,-3,10,0
Cn1nc(C(F)(F)F)c(/C=N/OC(=O)c2ccccc2Cl)c1SCc1ccc(Cl)cc1,x,-2,1,x,52*
CCOC(=O)C1=C(C)Nc2sc(C(=O)c3ccc(C)cc3)c(N)c2C1c1ccc(C(=O)OC)cc1 (stereo unspecified),27,3,-1,-6,5
O=C(c1cc(-c2ccc(Br)cc2)nc2ccccc12)N1CCN(c2ccccc2O)CC1,-24,5,x,-3,-2
